# Screening results from PubChem BioAssay.
# Vif-APOBEC3F blk = Vif-A3F binding inhibition; Potency, µM (series often up to 46.1 µM), inactives show top-dose activity, negative = active; 390,000 tested, 0.2% active; AID 602313; HeLa A3F-eYFP + Vif (tagged APOBEC3F with the HIV-1 protein that degrades it), YFP fluorescence increase; further: % of control where 0% means no effect; nearly all actives have a fitted effect of over 65% in size
#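 HeLa cells stably expressing A3F-eYFP plus Vif, plated and incubated overnight at 37 deg C, then exposed to compounds overnight at 37 deg C. Blocked degradation read as raised yellow fluorescence (Ex 488/Em 500-530).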
# Vif-APOBEC3G blk = Vif-A3G binding inhibition. Q9HC16. HeLa A3G-eYFP + Vif (tagged APOBEC3G with the HIV-1 protein that degrades it), YFP fluorescence, overnight. Potency, µM (doses to about 46.1 µM), inactives show at the top dose activity, negative = active, most hits filed as inhibitors. 410,000 tested, 0.076% active. AID 602310; further: on the % scale 0 is the no-effect control and ±100 the full control effect; nearly all actives have a fitted effect of over 60% in size
# Target sequence (Q9HC16 whole entry, looked up): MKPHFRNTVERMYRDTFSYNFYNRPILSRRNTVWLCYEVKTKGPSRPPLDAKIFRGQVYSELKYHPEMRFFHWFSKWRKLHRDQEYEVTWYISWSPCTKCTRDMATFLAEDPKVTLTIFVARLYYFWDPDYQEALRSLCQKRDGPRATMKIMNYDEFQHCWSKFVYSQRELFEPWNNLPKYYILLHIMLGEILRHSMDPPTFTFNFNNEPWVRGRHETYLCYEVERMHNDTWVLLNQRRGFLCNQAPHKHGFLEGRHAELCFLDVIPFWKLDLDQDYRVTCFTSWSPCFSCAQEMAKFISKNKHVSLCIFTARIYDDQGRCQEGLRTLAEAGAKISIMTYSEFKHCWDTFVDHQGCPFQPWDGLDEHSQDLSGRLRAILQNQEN
#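 HeLa cells stably expressing Vif and C-terminally eYFP-tagged A3G, seeded overnight at 37 deg C, then exposed to compound by pintool overnight at 37 deg C. Rise in yellow fluorescence (Ex 488/Em 500-530, Acumen) marks blocked Vif-driven A3G degradation.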
# Epigenetic reg = regulators of epigenetic silencing causing reporter derepression in mouse cells; Potency, µM (series often up to 53.9 µM), without a hit: top-dose GFP activation, most hits filed as activators; murine LDR cells, GFP reporter derepression, 30 h; 280,000 tested, 0.2% active; further: % of control where 0% means no effect; nearly all actives have a fitted effect of over 60% in size
#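 Derepression of a silenced CMV-GFP reporter in murine LDR cells is scored by enumerating GFP-positive cells with a laser-scanning microplate cytometer after 30 hours of treatment at 37 C.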
# An asterisk follows results filed as active; ? = inconclusive; · = no result shown; [ ] = dose if it differs, or a comment. In the library only some 0.34% were active in any assay of this set; here they are far more common. The call rests on the fitted dose curve; in most records, active means well fitted curve in the direction sought with a large enough effect; inconclusive means small, poorly fitted or top-dose-only effect, or another doubt; inactive means no such curve, though single readings can be large; an effect the other way counts as inactive or inconclusive. Potency means the concentration at half of the fitted maximal effect.
SMILES,Vif-APOBEC3F blk,Vif-APOBEC3G blk,Epigenetic reg
CCn1ccnc1CN1CCCC(C(=O)c2ccc(OC)cc2OC)C1 (stereo not given),-14%,-6%,3%
O=[N+]([O-])c1cc(C(F)(F)F)c(Cl)c([N+](=O)[O-])c1Nc1ncc(C(F)(F)F)cc1Cl,·,-17%,·
CN1/C(=C\C=C2C(=O)NC(=O)NC2=O)C(C)(C)c2ccccc21,11µM*,?,?
C[n+]1c2cc(N)ccc2cc2ccc(N)cc21,-26%,1%,0.79µM*
CCC(=O)C1=C(c2cccc([N+](=O)[O-])c2)N(C(=O)CC)n2c(nnc2C2CCCCC2)S1,?,-10%,0%
Cc1ccc(N2C(=O)NC(=O)/C(=C\C=C\c3ccco3)C2=O)cc1C,22µM*,?,1%
Cc1ccc(/C=C2\C(=O)NC(=O)N(CCc3ccc(F)cc3)C2=O)s1,-14%,2%,4%
Cc1ccc(C(C#N)=Cc2ccc3c(c2)OCO3)cc1,-17%,?,·
Cc1ccc(CNc2cc(C)nc3nc(-c4ccc(C)cc4)nn23)cc1,?,-13%,?
C[C@@H]1O[C@@H](O[C@@H]2C=C3CC[C@@H]4[C@@H](CC[C@]5(C)[C@H](c6ccc(=O)oc6)CC[C@@]45O)[C@@]3(C)CC2)[C@H](O)[C@H](O)[C@H]1O,·,-9%,·
O=C1NC(=O)N(c2ccc3c(c2)OCO3)C(=O)/C1=C/c1ccsc1,-7%,-2%,0%
C[C@H]1O[C@@H](O[C@H]2[C@@H](O)C[C@@H](O[C@H]3[C@@H](O)C[C@H](O[C@H]4CC[C@@]5(C)[C@H](CC[C@@H]6[C@@H]5CC[C@]5(C)[C@@H](C7=CC(=O)OC7)CC[C@]65O)C4)O[C@@H]3C)O[C@@H]2C)C[C@H](O)[C@@H]1O,·,-8%,·
COC(=O)[C@]1(C)CC[C@@]2(C)CC[C@@]3(C)C4=CC=C5C(=CC(=O)C(O)=C5C)[C@@]4(C)CC[C@@]3(C)C2C1 (stereo not given in full),·,·,1%
COc1ccc(CNC(=O)Cn2c(=O)nc(-c3ccccc3F)c3cc(Cl)ccc32)cc1,4%,10%,?
CN(C)c1ccc(/C=C2\C(=O)NC(=O)N(Cc3ccc(F)cc3)C2=O)cc1,-24%,0%,0%
Cc1ccc(N2C(=O)NC(=O)/C(=C\C=C\c3ccco3)C2=O)cc1,-15%,?,0%
CN(C)c1ccc(/C=C/C=C2/C(=O)NC(=O)N(c3ccccc3)C2=O)cc1,7.9µM*,?,8%
CC(=O)Nc1ccc(OC(=O)N2CCN(/[N+]([O-])=N/Oc3ccc([N+](=O)[O-])cc3[N+](=O)[O-])CC2)cc1,·,-5%,·
[Hg+][c]1ccccc1,·,-14%,·
COCCNC(=O)c1c(NC(=O)c2ccc(Br)o2)n(Cc2ccccc2)c2nc3ccccc3nc12,11µM*,?,?
Cc1ccccc1-n1c(/C=C/c2ccc(N(C)C)cc2)nc2ccccc2c1=O,?,3.2µM*,10µM*
CN(C(=O)Oc1cccc2cccnc12)c1ccccc1,6%,0%,1%
Cn1c(O)c(/C=N/NC(=O)c2ccncc2)c(=O)n(C)c1=S,-9%,-18%,-1%
COCCCNC(=O)c1c(NC(=O)c2ccco2)n(Cc2ccccc2)c2nc3ccccc3nc12,·,?,-1%
O=C1C=CC(=O)C(Cl)=C1,·,·,3%
SMILES,Vif-APOBEC3F blk,Vif-APOBEC3G blk,Epigenetic reg
Cc1ccccc1-n1c(/C=C/c2c(C)[nH]c3ccccc23)nc2ccccc2c1=O,-7%,-15%,?
C=C(C)C1Cc2c(ccc3c2OC2COc4cc(OC)c(OC)cc4C2C3=O)O1 (stereo not given),·,·,3%
COCCCn1c(=O)/c(=C\c2ccccc2OC(F)F)s/c1=C(/C#N)C(=O)NCCOC,25µM*,-8%,?
CCn1c(O)c(/C=N/NC(=O)c2ccncc2)c(=O)n(CC)c1=S,7.9µM*,?,1%
O=C1NC(=O)N(c2ccccc2)C(=O)/C1=C/C=C/c1ccco1,-18%,?,1%
CCCNC(=O)c1c(N)n(Cc2ccco2)c2nc3ccccc3nc12,?,-22%,4%
Oc1cccc2cccnc12,·,?,4µM*
COC(=O)[C@@H]1[C@@H](O)[C@@]2(O)c3c(OC)cc(OC)cc3O[C@@]2(c2ccc(OC)cc2)[C@H]1c1ccccc1,·,·,3.5µM*
CN1C(=O)/C(=C/c2ccc(N3CCCCCC3)o2)C(=O)NC1=S,?,?,16%
CN(C(=O)Cc1ccc(Cl)c(Cl)c1)C(CN1CCCC1)c1cccc(N=C=S)c1 (stereo not given),·,·,1%
Cc1ccccc1OCC(=O)Nc1ccccc1C(=O)OCc1cc(=O)n2nc(C3CC3)sc2n1,3%,1%,?
Nc1c(C(=O)NCC2CCCO2)c2nc3ccccc3nc2n1Cc1ccco1 (stereo not given),5%,2%,25µM*
ClCCN(CCCl)/C(=C\c1ccccc1)c1ccnc2ccccc12,·,-4%,·
CN1CCN(c2ccc(/C=C3\C(=O)NC(=S)N(c4cccc(Br)c4)C3=O)o2)CC1,25µM*,22µM*,2%
CN1/C(=C\C=Nc2ccccc2)C(C)(C)c2ccccc21,-3%,-1%,-5%
CCn1ccnc1CN1CCCC(C(=O)c2cc(F)ccc2OC)C1 (stereo not given),1%,-1%,4µM*
COC(=O)C1C(c2ccccc2)C2C(=O)c3c(OC)cc(OC)cc3O[C@@]12c1ccc(OC)cc1 (stereo not given in full),·,·,1%[10.1 µM]
CN(C(=O)Cc1ccc(Cl)c(Cl)c1)[C@H](CN1CCCC1)c1cccc(N=C=S)c1,·,·,-1%
O=C1NC(=O)N(c2ccc3c(c2)OCO3)C(=O)/C1=C/c1cccs1,-12%,0%,22µM*
COCCCn1c(=O)/c(=C/c2ccccc2OC(F)F)s/c1=C(\C#N)C(=O)NCCOC,?,-8%,·
CCOC(=O)c1c(N)n(CCCOC(=O)c2ccco2)c2nc3ccccc3nc12,7%,-13%,-1%
Cc1ccc(/C=C2/C(=O)NC(=O)N(CCc3ccc(F)cc3)C2=O)s1,8.9µM*,2%,-1%
CC(=O)Oc1c2c(c(CC=C(C)C)c3c1C(=O)C1=CC4CC5C(C)(C)OC(C/C=C(\C)C(=O)O)(C4=O)[C@]15O3)OC(C)(CCC=C(C)C)C=C2 (stereo not given in full),·,·,-1%
CCC1C(=O)OC[C@H]1Cc1cncn1C (stereo not given in full),·,·,0%
CCCCCn1c(NC(=O)c2ccco2)c(C(=O)OCC)c2nc3ccccc3nc21,?,11µM*,5%
SMILES,Vif-APOBEC3F blk,Vif-APOBEC3G blk,Epigenetic reg
CCCCNC(=O)/C(C#N)=c1\s/c(=C\c2ccccc2OC(F)F)c(=O)n1CCCOC,8.9µM*,?,0%
CCN(CC)c1ccc(/C=N/c2sc3c(c2C#N)C2CCN3CC2)c(O)c1,-792%,?,2.8µM*
Nc1ccc2ccccc2c1,-11%,-7%,·
O=C1NC(=O)N(Cc2ccc(F)cc2)C(=O)/C1=C\c1ccoc1,25µM*,2%,4%
CCCCNC(=O)c1c(N)n(CCCOC)c2nc3ccccc3nc12,-2%,-6%,0%
Cc1oc2ccc(O)c(CN3CCCCCC3)c2c1C(=O)Nc1cccc(Cl)c1C,-3%,5%,?
